Results: a collection of fitness landscapes (doi:10.1126/science.1257360)
Whole data set: some 140,000 sequences, median “enrichment ratio after two sorts for PhoP signalling” near 0, cut for the highest 2% near 11. For the sample, the highest values were picked, then their nearest neighbours and some sequences at random.

B1: PhoQ; a variant is named by its letters at X, in order, P23837 (parent)
chain: MKKLLRLFFPLSLRVRFLLATAAVVLVLSLAYGMVALIGYSVSFDKTTFRLLRGESNLFYTLAKWENNKLHVELPENIDKQSPTMTLIYDENGQLLWAQRDVPWLMKMIQPDWLKSNGFHEIEADVNDTSLLLSGDHSIQQQLQEVREDDDDAEMTHSVAVNVYPATSRMPKLTIVVVDTIPVELKSSYMVWSWFIYVLSANLLLVIPLLWVAAWWSLRPIEALAKEVRELEEHNRELLNPATTRELTSLVRNLNRLLKSERERYDKYRTTLTDLTHSLKTPLXXLQXXLRSLRSEKMSVSDAEPVMLEQISRISQQIGYYLHRASMRGGTLLSRELHPVAPLLDNLTSALNKVYQRKGVNISLDISPEISFVGEQNDFVEVMGNVLDNACKYCLEFVEISARQTDEHLYIVVEDDGPGIPLSKREVIFDRGQRVDTLRPGQGVGLAVAREITEQYEGKIVAGESMLGGARMEVIFGRQHSAPKDE

Variants of: B1
Test: enrichment ratio after two sorts for PhoP signalling (ratio (wild type AVST 3.29)); higher = more functional
Settings: with PhoP (E. coli)

| Variant | enrichment ratio |
| --- | --- |
| EQWF | ≤ 0.25 |
| TQKS | ≤ 0.25 |
| TDDA | ≤ 0.25 |
| HGKC | ≤ 0.25 |
| ILFG | ≤ 0.25 |
| SEAM | 15.9 |
| YTAM | ≤ 0.25 |
| STAM | 12.1 |
| SFAM | ≤ 0.25 |
| SQAM | 21.4 |
| SPAM | ≤ 0.25 |
| SERM | ≤ 0.25 |
| WQAM | ≤ 0.25 |
| RSGP | ≤ 0.25 |
| ILCM | ≤ 0.25 |
| CSYF | ≤ 0.25 |
| EGPL | ≤ 0.25 |
| STKG | ≤ 0.25 |
| TAEP | 0.518 |
| VSNR | ≤ 0.25 |
| TKLN | 8.35 |
| ITLN | 1.49 |
| AILN | 4.12 |
| AKLN | 14 |

| Variant | enrichment ratio |
| --- | --- |
| KYLN | ≤ 0.25 |
| TTLN | 23.9 |
| TGCN | 42.2 |
| SPLN | ≤ 0.25 |
| STLN | 14.8 |
| GGCN | 0.54 |
| RGCN | ≤ 0.25 |
| YTLN | 8.58 |
| AGQV | ≤ 0.25 |
| QSKK | ≤ 0.25 |
| HWTI | ≤ 0.25 |
| QAFH | 9.93 |
| QFDR | ≤ 0.25 |
| QGQP | ≤ 0.25 |
| LKDC | ≤ 0.25 |
| PWTA | ≤ 0.25 |
| LSFA | ≤ 0.25 |
| YDML | ≤ 0.25 |
| ATQN | ≤ 0.25 |
| ADCN | 11.5 |
| ATLN | 17.9 |
| ATCN | 3.42 |
| AWCN | ≤ 0.25 |
| TVCN | 26.1 |

| Variant | enrichment ratio |
| --- | --- |
| SPCN | ≤ 0.25 |
| NVCN | ≤ 0.25 |
| AHCN | ≤ 0.25 |
| AICN | 18.7 |
| NICN | ≤ 0.25 |
| RICN | ≤ 0.25 |
| CTFI | 9.39 |
| DTFW | ≤ 0.25 |
| LRFL | ≤ 0.25 |
| IIPK | ≤ 0.25 |
| EKLK | ≤ 0.25 |
| QVPD | ≤ 0.25 |
| ENFI | ≤ 0.25 |
| QKFY | ≤ 0.25 |
| ANCN | 33 |
| HWCN | ≤ 0.25 |
| ASCN | 15.3 |
| ASLN | 9.05 |
| SGCN | 11.5 |
| LTCN | ≤ 0.25 |
| TDCN | 15.7 |
| ANLN | 8.47 |
| SGCK | 8.85 |
| KDCN | ≤ 0.25 |

| Variant | enrichment ratio |
| --- | --- |
| SGLN | 10.9 |
| VRCN | ≤ 0.25 |
| MIMG | ≤ 0.25 |
| MYAM | ≤ 0.25 |
| RCLW | ≤ 0.25 |
| SMWE | ≤ 0.25 |
| ALQI | ≤ 0.25 |
| PLLC | ≤ 0.25 |
| MISF | 3.65 |
| KACN | ≤ 0.25 |
| TTCN | 11.9 |
| AACN | 12.7 |
| LWCN | ≤ 0.25 |
| YTCN | ≤ 0.25 |
| AALN | 8.23 |
| KGPM | ≤ 0.25 |
| SMIS | ≤ 0.25 |
| TENM | 15.7 |
| TEGD | ≤ 0.25 |
| MEVI | 18.2 |
| MMVI | ≤ 0.25 |
| TEVA | 6.58 |
| TEVI | 12.8 |
| NENM | ≤ 0.25 |

| Variant | enrichment ratio |
| --- | --- |
| TEND | 23.1 |
| MCVI | ≤ 0.25 |
| NEVI | 4.98 |
| TEYD | ≤ 0.25 |
| MENM | ≤ 0.25 |
| ESVY | ≤ 0.25 |
| NGGL | ≤ 0.25 |
| LFQL | ≤ 0.25 |
| KSDP | ≤ 0.25 |
| FMMA | ≤ 0.25 |
| TENL | 6.63 |
| TENS | 8.17 |
| TENY | 11.3 |
| PRSQ | ≤ 0.25 |
| TGHK | ≤ 0.25 |
| FSEI | ≤ 0.25 |
| AAMG | 9.84 |
| YEST | 12.8 |
| NEST | 3.45 |
| SEST | 18.4 |
| YTST | ≤ 0.25 |
| SQST | 6.97 |
| SRST | ≤ 0.25 |
| QEST | 1.97 |

| Variant | enrichment ratio |
| --- | --- |
| FTST | ≤ 0.25 |
| TEST | 23.4 |
| PLIK | ≤ 0.25 |
| AQAT | 5.01 |
| SLNT | ≤ 0.25 |
| FKYM | ≤ 0.25 |
| TAAH | 19.2 |
| TANH | ≤ 0.25 |
| TAKH | ≤ 0.25 |
| KASH | ≤ 0.25 |
| HFAH | ≤ 0.25 |
| TASH | 11.7 |
| YMQV | ≤ 0.25 |
| FCDV | ≤ 0.25 |
| TINR | 15.4 |
| TIRA | ≤ 0.25 |
| RINR | ≤ 0.25 |
| TITS | 15.9 |
| TIRM | 5.12 |
| TIWI | ≤ 0.25 |
| RIQI | ≤ 0.25 |
| TIYI | 4.29 |
| TIQI | 12.3 |
| TIWS | 15.7 |

| Variant | enrichment ratio |
| --- | --- |
| WINR | ≤ 0.25 |
| AIQI | 0.475 |
| KTHN | ≤ 0.25 |
| SPNA | ≤ 0.25 |
| NRQT | ≤ 0.25 |
| APHK | ≤ 0.25 |
| IMQV | ≤ 0.25 |
| LPRC | ≤ 0.25 |
| EVLG | ≤ 0.25 |
| TISC | 15 |
| TINL | 9.31 |
| TIMG | 3.15 |
| PSEG | ≤ 0.25 |
| RINN | ≤ 0.25 |
| TINN | 12.6 |
| TIEG | 11.8 |
| WISC | ≤ 0.25 |
| TISS | 11.9 |
| WISS | ≤ 0.25 |
| TISA | 10.6 |
| RISC | ≤ 0.25 |
| WFHG | ≤ 0.25 |
| MFFV | ≤ 0.25 |
| SPGL | ≤ 0.25 |

| Variant | enrichment ratio |
| --- | --- |
| VISE | ≤ 0.25 |
| FCRN | ≤ 0.25 |
| TIMV | 1.5 |
| TIAN | 19.6 |
| TITV | 15.1 |
| TIQN | 5.05 |
| TIFI | 0.264 |
| TIQH | 12.6 |
| TIDV | ≤ 0.25 |
| WITV | ≤ 0.25 |
| TIKH | ≤ 0.25 |
| TIYV | 16.6 |
| TIWV | ≤ 0.25 |
| RIAN | ≤ 0.25 |
| PPYV | ≤ 0.25 |
| EETS | ≤ 0.25 |
| VSPI | ≤ 0.25 |
| TIGS | 15 |
| TINK | 7.27 |
| TIFP | ≤ 0.25 |
| AIAA | 9.24 |
| TIFC | ≤ 0.25 |
| TIQP | ≤ 0.25 |
| TIAA | 12 |

| Variant | enrichment ratio |
| --- | --- |
| TIFA | ≤ 0.25 |
| TITC | 12.2 |
| TIAD | ≤ 0.25 |
| TIVK | ≤ 0.25 |
| TIQQ | 16.4 |
| AMHL | ≤ 0.25 |
| PQHY | ≤ 0.25 |
| EMES | ≤ 0.25 |
| LHSI | ≤ 0.25 |
| LTDV | ≤ 0.25 |
| PMYR | ≤ 0.25 |
| LERK | ≤ 0.25 |
| TIGR | 5.97 |
| TIGD | 11.6 |
| WIQR | ≤ 0.25 |
| RIEH | ≤ 0.25 |
| TIRI | 2.01 |
| TIMD | ≤ 0.25 |
| TIEH | 27.9 |
| TIQR | 16 |
| TINT | 4.95 |
| TITH | 1.26 |
| TINH | 34.4 |
| TITD | ≤ 0.25 |

| Variant | enrichment ratio |
| --- | --- |
| FADQ | ≤ 0.25 |
| MASY | ≤ 0.25 |
| PWSE | ≤ 0.25 |
| ECDR | ≤ 0.25 |
| AKEC | ≤ 0.25 |
| PVAT | ≤ 0.25 |
| MGSV | 15.6 |
| RGSV | ≤ 0.25 |
| MGSK | ≤ 0.25 |
| GGSV | 23.9 |
| MGWR | ≤ 0.25 |
| GIMV | 2.38 |
| YHSV | ≤ 0.25 |
| GNSV | 8.29 |
| NGSV | ≤ 0.25 |
| GISV | 11.2 |
| TGSV | 17.2 |
| NISV | 3.96 |
| YIFP | ≤ 0.25 |
| IYDW | ≤ 0.25 |
| LKWY | ≤ 0.25 |
| FTWQ | ≤ 0.25 |
| GEMD | ≤ 0.25 |
| GAMI | 18.9 |

| Variant | enrichment ratio |
| --- | --- |
| GANW | ≤ 0.25 |
| GAMV | ≤ 0.25 |
| GEMS | 4.64 |
| GEMI | 84 |
| HTQK | ≤ 0.25 |
| QEKV | ≤ 0.25 |
| MKDS | ≤ 0.25 |
| VMDC | ≤ 0.25 |
| HYLA | ≤ 0.25 |
| NHAI | ≤ 0.25 |
| KSAI | ≤ 0.25 |
| RGAI | ≤ 0.25 |
| SGKR | ≤ 0.25 |
| CFAI | ≤ 0.25 |
| NSAI | 0.375 |
| TGAI | 12.3 |
| THAI | 14.8 |
| SGAT | 5.6 |
| SHAI | ≤ 0.25 |
| TSAI | 16.9 |
| SGAI | 12.3 |
| HRPD | ≤ 0.25 |
| FYDW | ≤ 0.25 |
| TKHK | ≤ 0.25 |

| Variant | enrichment ratio |
| --- | --- |
| AFWS | ≤ 0.25 |
| EVSQ | ≤ 0.25 |
| SCCW | 5.25 |
| TARR | 0.314 |
| PTWW | ≤ 0.25 |
| ADAI | 4.82 |
| KDAI | ≤ 0.25 |
| TDAI | 13.6 |
| TQTA | 5.01 |
| TQSC | 15.3 |
| NQSC | ≤ 0.25 |
| GQTM | ≤ 0.25 |
| FQTM | ≤ 0.25 |
| TQFC | 8.5 |
| TQTM | 22.5 |
| TQTK | ≤ 0.25 |
| TQTC | 18.9 |
| FPER | ≤ 0.25 |
| LWDG | ≤ 0.25 |
| AHGV | ≤ 0.25 |
| AGGV | 11.4 |
| AEGV | 17.5 |
| AEHV | ≤ 0.25 |
| AIGV | ≤ 0.25 |

| Variant | enrichment ratio |
| --- | --- |
| AMGV | ≤ 0.25 |
| VYHA | ≤ 0.25 |
| ALVG | 1.71 |
| HEES | ≤ 0.25 |
| LAFL | 2.72 |
| AFDH | ≤ 0.25 |
| ALVN | 13.7 |
| ACWM | ≤ 0.25 |
| ACTC | 4.29 |
| ALQN | ≤ 0.25 |
| ACNL | ≤ 0.25 |
| ACTM | 11.9 |
| ACGM | ≤ 0.25 |
| ALNL | 1.07 |
| ACTI | 5.16 |
| ACVN | 31.5 |
| ACIM | 30.7 |
| ACPN | ≤ 0.25 |
